Out of some 100,000 compounds screened, about 770 (0.77%) were called active. This excerpt belongs to a sample that is enriched for actives. A number with no mark means an inactive call. No stated cut-off is given here; in the data, active means inhibition above about 50%; inactive means the rest.

The assay deals with Gag-Pol polyprotein (Human immunodeficiency virus type 1 group M subtype B (isolate HXB2)) (UniProt P04585). Nature of the assay: RNase H inhibition, HIV 1 Gag Pol polyprotein, FRET biochemical assay, screening (AID 372). Conditions: HIV-1 RT RNase H, FRET RNA/DNA substrate fluorescence; at 10 µM; active compounds read high.
With `COc1ccc2oc(=O)c(-c3nnc(Nc4ccccc4C)s3)cc2c1`, the inhibition is 10%. On to `Cc1ccnc(NC(=O)c2ccc(OCC(C)C)cc2)c1`, for which the inhibition is 0%. With `Cc1ccc(C(=O)Nc2sc3c(c2C(N)=O)CCCCCC3)cc1`, the inhibition was 32%. The figure for `Cc1ccc(-c2ccc(C=C3C(=O)NC(=O)NC3=O)o2)c([N+](=O)[O-])c1` is 14%; for `COc1ccccc1/C=C/C(=O)c1c(-c2ccccc2)c2cc(Br)ccc2[nH]c1=O` it is 57% (active); for `CC(C)(C)C1(O)CC(C(F)(F)F)=NN1C(=O)c1ccc([N+](=O)[O-])cc1` (stereo unspecified) it is 18%. Turning to `O=C(Nc1ccc2oc(-c3cccc(F)c3)nc2c1)c1sc2ccccc2c1Cl`, the inhibition is 52% (active). For the compound `CCCCc1ccc(/C(C)=N/Nc2cc(-n3cc(C)cn3)ncn2)cc1`, the inhibition is 0%. As for `O=S(=O)(Nc1cccc(I)c1)c1ccccc1`, the inhibition is 0%.

With `COc1ccc(/C=C2/SC(=O)N(CNc3ccccc3)C2=O)cc1`, the inhibition is 9%. The result for `Cc1ccc(SCCNC(=O)CN(c2ccccc2F)S(=O)(=O)c2ccccc2)cc1` reads 10%; that for `CCOC(=O)C1=c2s/c(=C\c3ccc(O)cc3)c(=O)n2C(N)=C(C#N)C1c1ccc(O)cc1` (stereo unspecified), 67% (active); that for `O=c1oc2ccccc2cc1-c1nn(-c2ccccc2)cc1/C=N/O`, 21%. The figure for `Cc1cccc(OCCOC(=O)Nc2cccc(Cl)c2)c1` is 44%.

As for `Cc1ccc(C(=O)Nc2ccc3oc(-c4c(F)c(F)c(F)c(F)c4F)nc3c2)cc1`, the inhibition is 52% (active). For the compound `CCOC(=O)C(=CNc1ccc(F)c(F)c1F)C(=O)OCC`, the inhibition was 10%. With `O=C1C(=O)N(c2cccc([N+](=O)[O-])c2)C(c2ccccc2F)/C1=C(/O)c1ccccc1` (stereo unspecified), the inhibition is 8%. As for `Cc1c(NC(=O)c2cc(Cl)ccc2Cl)cccc1-c1nc2ccccc2s1`, the inhibition was 9%.

Turning to `Cc1ccc(OCCOc2ccc(Cl)cc2/C=C2\SC(=S)NC2=O)c(C)c1`, the inhibition is 43%. The result for `O=C(COc1ccc(Br)cc1Cl)Nc1cc(Cl)ccc1Cl` reads 8%.

`N#C/C(=C/c1ccc(Cl)cc1)C(=O)Nc1ccc(O)cc1`: the inhibition was 60% (active).

Turning to `COc1ccc(O)c(CN2CCCCC2)c1`, the inhibition was 4%. For `COc1ccc(-n2cccc2/C=C2\C(=O)NC(=S)N(c3ccc(Br)cc3)C2=O)cc1`, the inhibition was 32%. The figure for `CC(CO)(CO)N=Cc1c(O)n(-c2ccccc2)c(=S)[nH]c1=O` is 0%; for `O=C(Cc1ccccc1)Nc1ccncc1` it is 11%. Turning to `NN1C(=O)c2ccc3c4c(ccc(c24)C1=O)CC3`, the inhibition is 0%.

With `COc1cc(/C=C2\SC(=S)N(Nc3ccccc3)C2=O)cc(OC)c1OC`, the inhibition was 4%. Take `O=C(CCCN1C(=O)c2cccc3cccc(c23)C1=O)N1CCCCC1`: the inhibition is 29%.

For the compound `Oc1c(Cl)cc(Cl)cc1/C=N/N=C/c1cc(Cl)cc(Cl)c1O`, the inhibition was 15%. The figure for `O=[N+]([O-])c1cc(Cl)c(-c2ccco2)c(Cl)c1` is 57% (active); for `CCN(CC)c1ccc(/C=C2\C(=O)N(c3nc(-c4ccc(Cl)cc4)cs3)N=C2c2ccccc2)cc1` it is 8%; for `CCOC(=O)c1ccccc1NC(=O)c1cnn2c1NC(c1ccccc1)CC2C(F)(F)F` (stereo unspecified) it is 17%.

Consider `Cn1c(O)c(N=NC(=O)C2COc3cc4ccccc4cc3O2)c2ccccc21` (stereo unspecified), for which the inhibition is 50% (active). For the compound `O=c1oc2ccccc2cc1-c1csc(-c2ccc(O)cc2)n1`, the inhibition was 43%. For `COc1ccc(NC(=O)c2ccc(CN3CCN(c4ccccc4)CC3)cc2)cc1`, the inhibition was 9%. The figure for `Cc1cccc(-n2c(O)c(/C=C3\C=CC=N3)c(=O)[nH]c2=S)c1` is 11%; for `CN(c1ccc(C(=O)Nc2cc(Cl)ccc2Cl)cc1)S(=O)(=O)c1ccccc1` it is 54% (active). As for `O=[N+]([O-])c1ccc(-c2nnc(-c3ccco3)o2)c(Cl)c1`, the inhibition is 8%. On to `N#C/C(=C\c1ccc(-c2ccc([N+](=O)[O-])cc2Br)o1)C(N)=O`, for which the inhibition is 22%. The result for `COc1ccccc1CC(=O)Nc1cccc(Br)c1` reads 67% (active); that for `Cc1ccc(OCCOCCN2CCC(C)CC2)cc1`, 15%; that for `CN(C)c1ccc(/C=C2\C(=O)N(c3nc(-c4ccc(Cl)cc4)cs3)N=C2c2ccccc2)cc1`, 37%. Regarding `O=C(CN1C(=O)c2cccc3cccc(c23)C1=O)OCc1ccc2c(c1)OCO2`, the inhibition is 53% (active). For the compound `O=C1C2C3C=CC(CC3)C2C(=O)N1/N=C/c1cccs1` (stereo unspecified), the inhibition was 56% (active). The figure for `CCN1C(=O)C(=Cc2ccc(O)cc2)C(=O)NC1=S` is 4%.

On to `COc1cccc(C(=O)NCc2ccccc2OC)c1`, for which the inhibition is 2%. For the compound `Cc1ccc2oc(-c3ccc(NC(=O)/C=C/c4ccccc4)cc3O)nc2c1`, the inhibition was 22%. The figure for `CCOC(=O)C1=C(C)N=c2s/c(=C\c3ccc(-c4ccc(Cl)c(Cl)c4)o3)c(=O)n2C1c1ccc(OC)c(OC)c1` (stereo unspecified) is 9%. Take `CC(=O)Nc1ccc(S(=O)(=O)Oc2cccc(/C=C3\SC(=S)NC3=O)c2)cc1`: the inhibition is 8%. The figure for `O=C1NC(=S)S/C1=C\c1ccc(-c2ccc(Cl)c(C(=O)O)c2)o1` is 18%; for `COc1ccc(N(CC(=O)N2CCCCC2)S(=O)(=O)c2ccccc2[N+](=O)[O-])c(OC)c1` it is 2%; for `O=C(Nc1cccc(NC(=O)C(Cl)(Cl)Cl)c1)c1ccc(Cl)cc1Cl` it is 13%. Consider `CCOC(=O)C1=C(C)N=c2s/c(=C\c3ccc(Br)o3)c(=O)n2C1c1ccc(OC)cc1OC` (stereo unspecified), for which the inhibition is 23%. The figure for `S=C(NCCc1ccccn1)Nc1ccc(Cl)cc1Cl` is 50% (active). Regarding `COc1cccc(/C=N\NC(=O)CNc2ccccc2C)c1`, the inhibition was 5%. `COc1ccc(C(=O)NC(=S)Nc2ccc3oc(-c4ccccc4)nc3c2)cc1Br`: the inhibition was 47%.

With `Cc1ccc2oc(-c3ccc(NC(=O)/C=C\c4ccccc4)cc3)nc2c1`, the inhibition is 52% (active). In the case of `CCOC(=O)C1=C(C)N=c2s/c(=C\c3cc(Br)c(OC)c(OC)c3)c(=O)n2C1c1ccc(OC)c(OC)c1` (stereo unspecified), the inhibition is 18%. The figure for `COc1cc(/C=C(\C#N)c2nc3ccccc3s2)cc(OC)c1O` is 54% (active); for `COC(=O)C1=C(C)N(Cc2ccccc2)C(=O)/C1=C\c1ccccc1Cl` it is 51% (active). As to `O=C(Nc1ccc(Cl)cc1Cl)c1ccc(-c2ccccc2)cc1`, the inhibition was 0%. For the compound `CCN(CC)CCN1C(=O)C(=O)/C(=C(\O)c2ccc([N+](=O)[O-])cc2)C1c1ccc(OC)cc1` (stereo unspecified), the inhibition is 2%.

In the case of `COc1ccc(-c2ccccc2)cc1NCC1CC=CCC1` (stereo unspecified), the inhibition is 21%. As for `C=CCOCCN(CCOCC=C)C1=NS(=O)(=O)c2cc([N+](=O)[O-])ccc21`, the inhibition is 8%.

`Cc1ccc(N2C(=O)C3C4C=CC(O4)C3C2=O)c(C)c1` (stereo unspecified): the inhibition is 5%. For `CCOc1ccc2ccccc2c1/C=C(\C#N)C(=O)NCc1ccco1`, the inhibition was 24%. The result for `COc1cc([N+](=O)[O-])ccc1-c1ccc(/C=C2/C(=O)N(c3ccc(C)cc3)N=C2C)o1` reads 6%; that for `C=CCc1cccc2cc(C(=O)Nc3ccccc3)c(=O)oc12`, 12%; that for `Cn1c2ccccc2c2nnc(SCCN3CCOCC3)nc21`, 0%. For the compound `N#C/C(=C\c1ccccc1OCCOc1ccc([N+](=O)[O-])cc1)C(N)=O`, the inhibition was 57% (active).

Take `O=C1N=c2ccc(Br)cc2=C1c1sc(=S)n(-c2ccc(Br)cc2)c1O`: the inhibition was 15%. On to `COc1ccc(/C=C\C(=O)c2c(-c3ccccc3)c3cc(C)ccc3[nH]c2=O)cc1OC`, for which the inhibition was 18%.

On to `CN1C(=O)/C(=C\c2cccc(OCc3ccc(Cl)cc3Cl)c2)SC1=S`, for which the inhibition is 11%. Take `COc1ccc(OCCOc2cccc(/C=C3\SC(=S)NC3=O)c2)cc1`: the inhibition is 18%. Turning to `CC(=O)Oc1ccc(-c2cccc(C(=O)Nc3ccccc3Cl)c2)cc1`, the inhibition was 16%. `Clc1cccc(NCc2ccncc2)c1`: the inhibition is 2%.
